Data taken from the supplement of paper PMC11219838.
A number with no mark means an inactive call.

These compounds were tested on Caenorhabditis elegans L1 (N2) (assay: survival and reproduction score of C. elegans L1 (0: 0-10 living worms, 1: 11-20, 2: 21-50, 3: >50, 4: overgrown) (score 0-4); higher = more worms, less nematicidal, active = 1 or less; extreme values may be limits of the assay). Settings: 60 µM; 6 days; temperature: 20 °C.
Outline: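 Worm survival and reproduction were recorded as an ordinal score of living worms per well, read under a dissection microscope. Each 96-well well held about 20 synchronized C. elegans N2 L1s with E. coli HB101 in liquid NGM and compound at 60 µM final (0.6% v/v DMSO), sealed and shaken at 200 rpm, 20 °C, for 6 days. Scores ranged from 0 (0–10 worms) to 4 (overgrown, starved) and were the mean of two biological replicates.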
In the case of Fc1ccc(-c2nc(-c3ccc4c(c3)OCO4)no2)cc1, the “survival and reproduction score” value is reported as 4. COc1cccc(-c2noc(-c3ccc(C)cc3)n2)c1 was tested, and the “survival and reproduction score” value was 0 (active). For c1ccc(CSc2nnc(-c3cccnc3)o2)cc1, the “survival and reproduction score” value was 4. In the case of Cc1ccc(-c2noc(CSc3nc4ccccc4[nH]3)n2)cc1, the “survival and reproduction score” value is reported as 4. Cc1cc(C)cc(OCc2nc(-c3ccccc3Cl)no2)c1 was tested, and the “survival and reproduction score” value was 4. For CCOc1cc(-c2nc(-c3ccccc3OC)no2)cc(OCC)c1OCC, the “survival and reproduction score” value was 4. Cc1cccc(-c2nc(-c3ccc4c(c3)OCO4)no2)c1 was tested, and the “survival and reproduction score” value was 4. Cc1ccc(SC(C)c2nc(-c3ccncc3)no2)cc1 (stereo not drawn) was tested, and the “survival and reproduction score” value was 4. With Cc1ccccc1CSc1nnc(-c2ccccc2)o1 the “survival and reproduction score” value was 4. With Fc1ccc(-c2noc(-c3ccc(Br)cc3)n2)cc1 the “survival and reproduction score” value was 0 (active). For COc1ccccc1OCc1nc(-c2cccc(C)c2)no1, the “survival and reproduction score” value was 4. COc1ccccc1CC(=O)Nc1ccc(-c2noc(-c3ccc(Cl)cc3)n2)cc1 was tested, and the “survival and reproduction score” value was 4. With Brc1ccc(OCc2nc(-c3cccnc3)no2)cc1 the “survival and reproduction score” value was 4. With FC(F)(F)c1ccc(-c2noc(-c3ccccc3Cl)n2)cc1 the “survival and reproduction score” value was 4. CCc1cccc(C)c1NC(=O)CSc1nnc(-c2ccccc2)o1 was tested, and the “survival and reproduction score” value was 4. With O=C(CSc1nnc(-c2ccccc2Cl)o1)c1ccc2c(c1)CCCC2 the “survival and reproduction score” value was 4. CCOc1cc(-c2nc(-c3ccc(OC)cc3)no2)cc(OCC)c1OCC was tested, and the “survival and reproduction score” value was 4. In the case of O=C(CSc1nnc(-c2ccccc2)o1)Nc1ccccc1F, the “survival and reproduction score” value is reported as 4. With Cc1ccc(CSc2nnc(-c3ccco3)o2)c(C)c1 the “survival and reproduction score” value was 0 (active). For Cc1ccc(-c2nnc(SCc3ccccc3Cl)o2)cc1, the “survival and reproduction score” value was 4. In the case of Clc1ccc(OCc2nc(-c3ccccc3)no2)c(Br)c1, the “survival and reproduction score” value is reported as 1 (active). Fc1cccc(Cl)c1CSc1nnc(-c2ccccc2)o1 was tested, and the “survival and reproduction score” value was 4. COc1ccc(-c2noc(-c3ccccc3C(=O)Nc3ccc(NC(C)=O)cc3)n2)cc1 was tested, and the “survival and reproduction score” value was 4. For COc1ccc(-c2nc(C3CCCCC3)no2)cc1, the “survival and reproduction score” value was 4. For Cn1c(SCc2nnc(-c3ccccc3)o2)nnc1-c1ccco1, the “survival and reproduction score” value was 4. In the case of COc1nc(C)ccc1-c1noc(-c2ccccc2Cl)n1, the “survival and reproduction score” value is reported as 4. In the case of COc1ccc(-c2nnc(SCC(=O)Nc3ccc(Cl)cc3Cl)o2)cc1, the “survival and reproduction score” value is reported as 2. In the case of Cc1ccc(-c2nc(-c3ccc4c(c3)OCO4)no2)cc1, the “survival and reproduction score” value is reported as 4. For Cc1cccc(-c2noc(-c3ccccc3Cl)n2)c1, the “survival and reproduction score” value was 4. In the case of CCN(C(=O)CSc1nnc(-c2ccncc2)o1)c1ccccc1, the “survival and reproduction score” value is reported as 4. For Cc1ccccc1-c1noc(COc2ccccc2)n1, the “survival and reproduction score” value was 4. In the case of Cc1ccc(C(=O)Nc2ccccc2-c2nc(-c3ccncc3)no2)cc1C, the “survival and reproduction score” value is reported as 4. In the case of Cc1ccc(-c2nc(-c3ccccc3)no2)cc1Cl, the “survival and reproduction score” value is reported as 3. With Cc1ccc(-c2nc(-c3ccncc3)no2)c(Cl)c1 the “survival and reproduction score” value was 2. COc1ccc(OC(C)c2nc(-c3cccnc3)no2)cc1 (stereo not drawn) was tested, and the “survival and reproduction score” value was 4. With CCc1ccc(OCc2nc(-c3cccnc3)no2)cc1 the “survival and reproduction score” value was 4. With Clc1ccccc1OCc1nc(-c2ccccn2)no1 the “survival and reproduction score” value was 4. Cc1cc(C)c(C)c(OCc2nc(-c3ccccc3)no2)c1 was tested, and the “survival and reproduction score” value was 4.
